Where “and” joins values, the source holds several entries; their conditions need not be identical. Equal values may be shown once. The campaign covered roughly 5,500 compounds. About 2,000 (36%) were called active. Not shown: some 18% with an inconclusive outcome. Rule as the data show it: active = normalized growth mostly below about 0.91 (no sharp cut-off); inconclusive = no clear call, values can overlap the other calls; inactive = mostly above about 0.92. This is one part of the list.
Assay: chemical genetic growth profiling, strain panel (AID 1159580);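 also: tested at 20 µM; growth read once vehicle control cultures reached saturation at 30 °C; 1 = growth at the plate median or of vehicle wells; lower values mean less growth of the strain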
Conditions: S. cerevisiae deletion strains, growth OD

Measured: normalized growth

CC1=C(/C=C/C(C)=C/C=C/C(C)=C/C=C/C=C(C)/C=C/C=C(C)/C=C/C2=C(C)CCCC2(C)C)C(C)(C)CCC1
inactive: locus YAL021C, strain ccr4, hits give low values 0.978 | locus YAL026C, strain drs2, hits give low values 0.997 | locus YAL030W, strain snc1, hits give low values 0.995 | locus YBL061C, strain skt5, hits give low values 0.997 | locus YBR021W, strain FUR4, hits give low values 0.99 | locus YBR023C, strain chs3, hits give low values 0.992 | locus YBR171W, strain sec66, hits give low values 0.977 | locus YBR229C, strain ROT2, hits give low values 1.01 | locus YBR231C, strain swc5, hits give low values 1.02 | locus YBR279W, strain paf1, hits give low values 0.987 | locus YCL011C, strain gbp2, hits give low values 0.997 | locus YCL016C, strain dcc1, hits give low values 1.01 | locus YCL029C, strain bik1, hits give low values 1.02 | locus YCL061C, strain MRC1, hits give low values 0.995 | locus YCL069W, strain vba3, hits give low values 0.997 | locus YCR088W, strain abp1, hits give low values 0.995 | locus YDL005C, strain med2, hits give low values 0.998 | locus YDL035C, strain GPR1, hits give low values 1 | locus YDL040C, strain nat1, hits give low values 0.995 | locus YDL074C, strain BRE1, hits give low values 1 | locus YDL101C, strain DUN1, hits give low values 1.01 | locus YDL134C, strain PPH21, hits give low values 1.01 | locus YDL185W, strain tfp1, hits give low values 1.02 | locus YDL192W, strain arf1, hits give low values 1.02 | locus YDR001C, strain nth1, hits give low values 0.987 | locus YDR069C, strain doa4, hits give low values 0.994 | locus YDR101C, strain arx1, hits give low values 0.982 | locus YDR137W, strain rgp1, hits give low values 0.964 | locus YDR150W, strain NUM1, hits give low values 1.01 | locus YDR159W, strain sac3, hits give low values 1.01 | locus YDR162C, strain NBP2, hits give low values 1.02 | locus YDR195W, strain ref2 0.999 | locus YDR297W, strain sur2, hits give low values 1.02 | locus YDR318W, strain mcm21, hits give low values 1.01 | locus YDR334W, strain swr1, hits give low values 0.99 | locus YDR335W, strain msn5, hits give low values 0.997 | locus YDR388W, hits give low values 1.01 | locus YDR392W, strain spt3, hits give low values 0.982 | locus YDR502C, strain sam2, hits give low values 0.993 | locus YEL003W, strain gim4, hits give low values 1.02 | locus YEL037C, strain rad23, hits give low values 0.999 | locus YEL061C, strain CIN8 (second series), hits give low values 0.997 | locus YEL061C, strain CIN8, hits give low values 1.01 | locus YER015W, strain faa2, hits give low values 0.973 | locus YER016W, strain bim1, hits give low values 1 | locus YER110C, hits give low values 1 | locus YER111C, strain swi4, hits give low values 0.983 | locus YER155C, strain BEM2 (second series), hits give low values 1.04 | locus YER155C, strain BEM2, hits give low values 1.01 | locus YER167W, strain BCK2, hits give low values 1.01 | locus YFR010W, strain ubp6, hits give low values 1 | locus YGL078C, strain dbp3, hits give low values 0.996 | locus YGL086W, strain mad1, hits give low values 1.01 | locus YGL167C, strain pmr1, hits give low values 0.992 | locus YGL173C, strain kem1, hits give low values 1 | locus YGL227W, strain vid30, hits give low values 0.99 | locus YGL240W, strain doc1, hits give low values 1.02 | locus YGL248W, strain PDE1, hits give low values 1.01 | locus YGL253W, strain hxk2, hits give low values 0.949 | locus YGR135W, strain pre9, hits give low values 1.03 | locus YGR229C, strain SMI1, hits give low values 1 | locus YGR252W, strain gcn5, hits give low values 0.998 | locus YHR013C, strain ard1, hits give low values 0.967 | locus YHR027C, strain rpn1, hits give low values 1.01 | locus YHR030C, strain SLT2, hits give low values 1.02 and 1.01 | locus YHR079C, strain IRE1 (second series), hits give low values 1 | locus YHR079C, strain IRE1, hits give low values 1.04 | locus YHR094C, strain hxt1, hits give low values 0.999 | locus YHR129C, strain ARP1, hits give low values 1.01 | locus YHR142W, strain chs7, hits give low values 0.967 | locus YHR200W, strain rpn10, hits give low values 1.01 | locus YIL066C, strain RNR3, hits give low values 1.01 | locus YIL073C, strain SPO22, hits give low values 1.07 | locus YIL125W, strain kgd1, hits give low values 0.998 | locus YIR030C, strain dcg1, hits give low values 1 | locus YJL092W, strain hpr5, hits give low values 0.992 | locus YJL095W, strain BCK1 (second series), hits give low values 0.989 | locus YJL095W, strain BCK1, hits give low values 1.03 and 1.02 | locus YJL115W, strain asf1, hits give low values 0.996 | locus YJL129C, strain trk1, hits give low values 0.969 | locus YJL134W, strain LCB3, hits give low values 1.01 | locus YJL154C, strain vps35, hits give low values 0.999 | locus YJL164C, strain tpk1, hits give low values 1.01 | locus YJL166W, strain qcr8, hits give low values 0.955 | locus YJL168C, strain set2, hits give low values 1 | locus YJL187C, strain SWE1 (second series), hits give low values 1.01 | locus YJL187C, strain SWE1, hits give low values 0.995 | locus YJR043C, strain POL32, hits give low values 1.01 | locus YJR066W, strain TOR1, hits give low values 0.974 | locus YKL009W, strain mrt4, hits give low values 0.941 | locus YKL068W, hits give low values 1.01 | locus YKL085W, strain MDH1 (second series), hits give low values 0.983 | locus YKL085W, strain MDH1, hits give low values 0.983 | locus YKL160W, strain elf1, hits give low values 0.927 | locus YKR001C, strain vps1, hits give low values 0.986 | locus YKR026C, strain gcn3, hits give low values 0.987 | locus YKR091W, strain srl3, hits give low values 0.991 | locus YLL001W, strain dnm1, hits give low values 0.926 | locus YLL026W, hits give low values 0.999 | locus YLL041C, strain sdh2, hits give low values 1.03 | locus YLR027C, strain aat2, hits give low values 0.998 | locus YLR039C, strain RIC1, hits give low values 0.996 | locus YLR058C, strain SHM2, hits give low values 1.01 | locus YLR102C, strain apc9, hits give low values 0.997 | locus YLR113W, strain HOG1, hits give low values 1.02 | locus YLR221C, strain rsa3, hits give low values 0.977 | locus YLR258W, strain gsy2, hits give low values 1.02 | locus YLR262C, strain YPT6 (second series), hits give low values 0.941 | locus YLR262C, strain YPT6, hits give low values 0.982 | locus YLR268W, strain sec22, hits give low values 0.992 | locus YLR320W, strain mms22, hits give low values 0.994 | locus YLR330W, strain CHS5, hits give low values 1.01 | locus YLR342W, strain FKS1 (second series), hits give low values 1.01 | locus YLR342W, strain FKS1, hits give low values 0.981 | locus YLR357W, strain rsc2, hits give low values 0.957 | locus YLR370C, strain arc18, hits give low values 1 | locus YLR371W, strain rom2, hits give low values 1 | locus YLR384C, strain iki3, hits give low values 1 | locus YLR418C, strain cdc73, hits give low values 0.993 | locus YML016C, strain PPZ1, hits give low values 1 | locus YML032C, strain rad52, hits give low values 1 | locus YML120C, strain ndi1, hits give low values 0.962 | locus YML124C, strain tub3, hits give low values 1 | locus YMR058W, strain fet3, hits give low values 0.985 | locus YMR078C, strain ctf18, hits give low values 1.03 | locus YMR125W, strain sto1, hits give low values 0.929 | locus YMR129W, hits give low values 0.996 | locus YMR205C, strain PFK2, hits give low values 0.934 | locus YMR223W, strain ubp8, hits give low values 1.01 | locus YMR231W, strain pep5, hits give low values 0.997 | locus YMR263W, strain SAP30, hits give low values 1.02 | locus YMR307W, strain GAS1, hits give low values 1.06 | locus YNL067W, strain RPL9B, hits give low values 1.01 | locus YNL071W, strain lat1, hits give low values 0.984 | locus YNL153C, strain GIM3, hits give low values 1.01 | locus YNL183C, strain NPR1, hits give low values 0.97 | locus YNL209W, strain ssb2, hits give low values 0.997 | locus YNL233W, strain BNI4, hits give low values 1.01 | locus YNL248C, strain rpa49, hits give low values 0.906 | locus YNL250W, strain rad50, hits give low values 1.02 | locus YNL271C, strain bni1, hits give low values 0.997 | locus YNL298W, strain CLA4, hits give low values 0.991 | locus YNL307C, strain MCK1, hits give low values 1.01 | locus YNL322C, strain KRE1 (second series), hits give low values 0.993 | locus YNL322C, strain KRE1, hits give low values 1.01 | locus YNR049C, strain mso1, hits give low values 1.01 | locus YNR052C, strain pop2, hits give low values 1 | locus YOL006C, strain TOP1, hits give low values 1.01 | locus YOL012C, strain htz1 1.24 | locus YOL147C, strain pex11, hits give low values 1.01 | locus YOR001W, strain rrp6, hits give low values 1.07 | locus YOR061W, strain CKA2, hits give low values 1.01 | locus YOR069W, strain VPS5, hits give low values 1.01 | locus YOR070C, strain gyp1, hits give low values 1 | locus YOR080W, strain dia2, hits give low values 0.996 | locus YOR083W, strain WHI5, hits give low values 0.94 | locus YOR106W, strain vam3, hits give low values 0.922 | locus YOR136W, strain idh2, hits give low values 1.02 | locus YOR144C, strain elg1, hits give low values 1 | locus YOR184W, strain ser1, hits give low values 1.01 | locus YOR231W, strain MKK1, hits give low values 1.02 | locus YOR265W, strain rbl2, hits give low values 0.992 | locus YOR270C, strain vph1, hits give low values 0.875 | locus YOR290C, strain snf2, hits give low values 0.953 | locus YOR316C, strain cot1, hits give low values 1 | locus YPL051W, strain arl3, hits give low values 1.02 | locus YPL078C, strain atp4, hits give low values 0.931 | locus YPL106C, strain sse1, hits give low values 1.03 | locus YPL240C, strain hsp82, hits give low values 1 | locus YPL241C, strain CIN2, hits give low values 1.01 | locus YPL256C, strain CLN2, hits give low values 0.994 | locus YPR119W, strain clb2, hits give low values 1.01 | locus YPR141C, strain kar3, hits give low values 1.01 | locus YPR163C, strain tif3, hits give low values 1 | locus YPR167C, strain met16, hits give low values 1.01 | strain wtn01, hits give low values 0.991
active: locus YBR009C, strain hhf1, hits give low values 1.1 [resistant]

From PubChem BioAssay AID1159580 (chemical genetic matrix, 2015)
